Experimental data: PubChem BioAssay (NCATS)
Results filed as inconclusive are left out. Calls come from the whole dose curve; as a rule, active = well fitted curve in either direction with a large enough effect (not every such curve was filed as active); inconclusive = small, poorly fitted or top-dose-only effect, or another doubt; inactive = flat fitted curve, though single readings scatter.

What follows are compounds tested against Mitogen-activated protein kinase 10 (Mus musculus) (UniProt Q61831) (assay: JNK3 AlphaScreen Assay (AID 530;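 note: kinase came from lysate of stimulated human HepG2 cells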)). Conditions: JNK3 lysate, c-Jun phosphorylation; series mostly up to 57.1 µM; activity change, negative = inhibition: at the top concentration.
Outline: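 Biotinylated GST-cJun(1-79) served as substrate for JNK3 in HepG2 lysates stimulated with IL-1beta and TNF-alpha. ATP was 10 uM final, pH 7.6. Ser73 phosphorylation was quantified by AlphaScreen (680 nm excitation).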
% is set by controls: 0 for no effect and ±100 for the full control effect.

Activity change, negative = inhibition, inactive:
CC(Cc1ccccc1)C(=O)NCc1ccccn1 (stereo not drawn) -7.38%
COC(=O)[C@@]1(Cc2ccc(F)cc2)[C@H]2c3cc(C(=O)N4CCCC4)n(CCO)c3C[C@H]2CN1C(=O)c1ccccc1 -16.6%
COC(=O)[C@@]1(Cc2ccc(F)cc2)[C@H]2c3cc(C(=O)N(C)C)n(Cc4cc(F)c(F)c(F)c4)c3C[C@H]2CN1C(=O)c1ccccc1 -0.0323%
CCc1c2c(nc3cccc(OC)c13)OC(CC)C2 (stereo not drawn) -19.7%
COC(=O)[C@@]1(Cc2ccc(F)cc2)[C@H]2c3cc(C(=O)N4CCCC4)n(Cc4cccc5ccccc45)c3C[C@H]2CN1C(=O)c1ccccc1 -24.5%
COC(=O)c1ccc(C#CC(NP(=O)(c2ccccc2)c2ccccc2)c2ccccc2)cc1 (stereo not drawn) -15.7%
CCCC1(C(=O)OC)C=C2C(=C(C)C(=O)C2C)CN1 (stereo not drawn) 1.54%
COC(=O)[C@@]1(Cc2ccccc2)[C@H]2c3cc(C(=O)N(C)C)n(CCN4CNCC4=O)c3C[C@H]2CN1C(=O)c1ccccc1 -0.589%
CC1(C)S[C@@H]2[C@@H](NC(=O)[C@@H](N)c3ccccc3)C(=O)N2[C@H]1C(=O)O 17.2%
COC(=O)[C@@]1(Cc2ccccc2)[C@H]2c3cc(C(=O)N4CCCC4)n(Cc4ccc(OC)c(OC)c4)c3C[C@H]2CN1C(=O)c1ccccc1 -21%
C[C@@]1(C(NC(=O)c2ccccc2)c2ccc(-c3ccccc3)cc2)C[C@H]1C1CCCCC1 (stereo partly drawn) 0.524%
CCCC[C@@H]1C[C@H]1C(NC(=O)c1ccc(-c2ccccc2)cc1)c1ccc(-c2ccccc2)cc1 (stereo partly drawn) 3.05%
COC(=O)C1(Cc2ccccc2)C=C2C(=C(C)C(=O)C2C)CN1 (stereo not drawn) -9.49%
